Measured values taken from PubChem BioAssay (Tox21).
Values joined by “and” are separate entries in the source; they are usually repeats but may differ in a detail not shown here. Identical values can stand only once. Records with an inconclusive call do not appear. More than one record can exist for a structure, and the calls need not agree. Active and inactive are the calls of the source. Unless noted, calls come from the whole dose curve.

Legend:
[1] = qHTS assay to identify small molecule agonists of the sonic hedgehog signaling (Shh) pathway (AID 1259368);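 note: NIH/3T3-derived 3T3Gli1-Luc cells carrying a stable Gli1-driven firefly luciferase reporter; series mostly up to about 92 µM; nearly all actives have a fitted effect of over 15% in size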
Summary of the method: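 Luminescence was read after 30 min at room temperature with luciferase reagent. Before that, 3T3Gli1-Luc cells (NIH/3T3 clone, stable Gli1-Luc reporter; 2,000/well) were exposed to compounds for 24 hr at 37C, 5% CO2, compounds being added 4 hr post-plating.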

[2] = qHTS assay to identify small molecule antagonists of the sonic hedgehog signaling (Shh) pathway (AID 1259369); note: nearly all actives have a fitted effect of over 45% in size; note: potency is the fitted concentration of half-maximal effect
Summary of the method: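 Antagonist mode: compound added to 3T3 Gli1-Luc cells followed by conditioned-medium stimulation, 24 h at 37 C, 5% CO2. Inhibition taken as loss of Gli1-driven luciferase luminescence.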

[3] = target: Estrogen receptor beta (Homo sapiens) (UniProt Q92731); experiment: qHTS assay to identify small molecule antagonists of the estrogen receptor beta (ER-beta) signaling pathway (AID 1259378; active = well fitted inhibition curve with a large enough effect in the signal ratio in the repeat runs, not every such curve was filed as active; the % refers to the signal ratio)
Chain of Estrogen receptor beta (Homo sapiens) (Q92731 whole entry, looked up): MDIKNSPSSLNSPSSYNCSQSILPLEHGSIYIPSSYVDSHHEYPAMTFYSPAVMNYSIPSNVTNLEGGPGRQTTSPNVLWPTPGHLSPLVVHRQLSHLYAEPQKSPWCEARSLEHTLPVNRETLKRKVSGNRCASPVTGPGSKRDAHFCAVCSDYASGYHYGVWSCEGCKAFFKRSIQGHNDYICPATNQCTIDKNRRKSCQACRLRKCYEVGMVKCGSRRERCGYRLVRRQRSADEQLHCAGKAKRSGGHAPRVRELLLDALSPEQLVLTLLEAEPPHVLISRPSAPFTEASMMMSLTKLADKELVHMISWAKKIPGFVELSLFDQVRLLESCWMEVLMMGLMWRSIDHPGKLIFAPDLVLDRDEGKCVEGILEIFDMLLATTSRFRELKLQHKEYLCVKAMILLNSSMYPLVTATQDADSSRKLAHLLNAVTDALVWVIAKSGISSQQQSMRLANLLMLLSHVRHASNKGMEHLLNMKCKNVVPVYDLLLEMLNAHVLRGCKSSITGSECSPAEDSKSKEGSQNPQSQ
Summary of the method: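 ER-beta-UAS-bla HEK293T cells in 2% charcoal-stripped FBS medium treated with compound plus 1nM final 17-beta-estradiol for 16 hr at 37C. Beta-lactamase reporter read by FRET substrate fluorescence after 2 hours at room temperature.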

[4] = qHTS assay to identify small molecule agonists of the estrogen receptor beta (ER-beta) signaling pathway - cell viability counter screen (AID 1259380; active = well fitted curve in the direction sought with a large enough effect in the repeat runs; an effect the other way counts as inactive or inconclusive; note: nearly all actives have a fitted effect of over 30% in size)
Summary of the method: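 Cell viability counter screen: CellTiter-Glo luminescence (30 min, room temperature) measured in the same wells as the beta-lactamase readout, after 16 hr compound exposure at 37C of ER-beta-bla HEK293T cells in 2% charcoal-stripped FBS medium.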

[5] = qHTS assay to identify small molecule antagonists of the estrogen receptor beta (ER-beta) signaling pathway - cell viability counter screen (AID 1259382; active = well fitted curve in the direction sought with a large enough effect in the repeat runs; an effect the other way counts as inactive or inconclusive; note: series mostly up to about 92 µM; nearly all actives have a fitted effect of over 55% in size)
Summary of the method: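 Cytotoxicity was measured in the same wells by CellTiter-Glo luminescence after 30 min at room temperature. Cells were ER-beta-bla HEK293T in charcoal-stripped serum, given compound together with 1 nM E2 and incubated 16 h at 37C.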

[6] = target: Estrogen receptor (Homo sapiens) (UniProt P03372); experiment: qHTS assay to identify small molecule agonists of the estrogen receptor alpha (ER-alpha) signaling pathway in the presence of an antagonist (AID 1259383); note: nearly all actives have a fitted effect of over 15% in size; note: potency is the fitted concentration of half-maximal effect; for activation: top concentration of the series differs between compounds
Chain of Estrogen receptor (Homo sapiens) (P03372 whole entry, looked up): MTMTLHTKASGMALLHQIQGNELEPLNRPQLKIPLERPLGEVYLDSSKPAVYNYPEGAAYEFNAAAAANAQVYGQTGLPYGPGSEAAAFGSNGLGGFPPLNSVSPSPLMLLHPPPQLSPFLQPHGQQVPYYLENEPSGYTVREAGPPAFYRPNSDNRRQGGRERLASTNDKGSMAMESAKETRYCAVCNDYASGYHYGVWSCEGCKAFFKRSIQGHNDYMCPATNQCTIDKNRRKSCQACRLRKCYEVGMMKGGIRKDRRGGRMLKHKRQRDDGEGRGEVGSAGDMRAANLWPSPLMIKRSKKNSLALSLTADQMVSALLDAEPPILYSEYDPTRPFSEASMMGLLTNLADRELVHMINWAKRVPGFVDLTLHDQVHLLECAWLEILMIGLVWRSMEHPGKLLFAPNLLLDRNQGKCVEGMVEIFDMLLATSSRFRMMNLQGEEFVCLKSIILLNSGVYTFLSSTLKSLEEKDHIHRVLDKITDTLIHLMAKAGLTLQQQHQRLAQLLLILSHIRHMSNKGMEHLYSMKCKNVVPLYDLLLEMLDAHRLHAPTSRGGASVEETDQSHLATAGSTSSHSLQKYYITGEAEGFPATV
Summary of the method: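 Agonist-mode confirmation run in the presence of 10.0nM (final) ICI-182,780 antagonist. The reporter was ERE-driven luciferase in VM7Luc4E2 cells, grown in charcoal-stripped serum. Cells were exposed to 15-concentration compound series for 22hr, then ONE-Glo luminescence was read.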

[7] = qHTS assay to identify small molecule agonists or antagonists of the thyroid stimulating hormone receptor (TSHR) signaling pathway - wild type cell line counter screen (AID 1259384)
Summary of the method: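 Wild-type Hek293 cells, 800/well, 18 h at 37C, then compound with Ro20-1724 for 30 min RT. cAMP by HTRF (cAMP-d2/anti-cAMP cryptate), 1 h RT, fluorescence read. 15 concentrations, triplicates.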

[8] = qHTS assay to identify small molecule agonists of the androgen receptor (AR) signaling pathway in the presence of an antagonist - cell viability counter screen (AID 1259379; active = well fitted curve in the direction sought with a large enough effect in the repeat runs; an effect the other way counts as inactive or inconclusive;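 note: MDA-kb2 human breast cancer cells carrying an MMTV luciferase reporter; series mostly up to about 92 µM; nearly all actives have a fitted effect of over 25% in size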)
Summary of the method: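 Cytotoxicity counter-screen run in the same wells as the nilutamide-challenged (3.0 µM final) AR agonist assay in MDA-kb2 cells. Compounds tested at 15 concentrations for 16 h, 37 °C without CO2; CellTiter-Fluor fluorescence read.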

[9] = target: Androgen receptor (Homo sapiens) (UniProt P10275); experiment: qHTS assay to identify small molecule agonists of the androgen receptor (AR) signaling pathway in the presence of an antagonist (AID 1259381); note: nearly all actives have a fitted effect of over 15% in size; note: potency is the fitted concentration of half-maximal effect
Chain of Androgen receptor (Homo sapiens) (P10275 whole entry, looked up): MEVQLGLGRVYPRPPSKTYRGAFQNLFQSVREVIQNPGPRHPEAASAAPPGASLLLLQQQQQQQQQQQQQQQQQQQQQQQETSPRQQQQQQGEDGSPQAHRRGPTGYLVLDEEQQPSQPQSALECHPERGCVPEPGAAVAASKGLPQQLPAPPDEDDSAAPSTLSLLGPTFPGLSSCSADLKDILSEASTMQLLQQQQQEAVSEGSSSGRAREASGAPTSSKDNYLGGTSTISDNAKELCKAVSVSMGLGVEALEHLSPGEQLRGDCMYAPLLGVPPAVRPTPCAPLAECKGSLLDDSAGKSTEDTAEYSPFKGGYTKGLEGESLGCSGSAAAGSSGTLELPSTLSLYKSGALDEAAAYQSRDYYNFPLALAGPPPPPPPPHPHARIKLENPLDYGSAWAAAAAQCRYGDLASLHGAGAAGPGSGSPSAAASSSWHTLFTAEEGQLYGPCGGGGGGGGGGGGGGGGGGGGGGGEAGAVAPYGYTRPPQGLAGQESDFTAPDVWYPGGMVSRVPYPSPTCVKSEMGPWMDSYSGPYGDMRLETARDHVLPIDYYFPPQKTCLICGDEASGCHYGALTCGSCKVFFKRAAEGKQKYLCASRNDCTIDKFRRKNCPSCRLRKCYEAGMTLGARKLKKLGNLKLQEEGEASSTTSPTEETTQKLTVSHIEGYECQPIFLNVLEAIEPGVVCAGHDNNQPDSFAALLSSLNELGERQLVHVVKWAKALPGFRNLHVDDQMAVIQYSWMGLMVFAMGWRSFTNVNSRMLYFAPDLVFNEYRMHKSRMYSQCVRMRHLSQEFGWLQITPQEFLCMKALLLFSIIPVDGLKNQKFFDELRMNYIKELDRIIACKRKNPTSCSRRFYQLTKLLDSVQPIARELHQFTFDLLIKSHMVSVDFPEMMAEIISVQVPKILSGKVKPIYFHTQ
Summary of the method: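 Agonist-mode confirmation run against 3.0 uM final nilutamide: compounds titrated at 15 concentrations onto MDA-kb2 MMTV-luciferase reporter cells. Luminescence measured with ONE-Glo following 16 hr incubation, 37C, 0% CO2.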

[10] = target: Estrogen receptor beta (Homo sapiens) (UniProt Q92731); experiment: qHTS assay to identify small molecule agonists of the estrogen receptor beta (ER-beta) signaling pathway (AID 1259377; active = well fitted activation curve with a large enough effect in the signal ratio in the repeat runs, not every such curve was filed as active; the % refers to the signal ratio)
Summary of the method: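 A UAS-controlled beta-lactamase reporter in ER-beta-UAS-bla HEK293T cells reports receptor activation. Compounds act for 16 hr at 37C in 2% charcoal-stripped serum, and a FRET substrate is read by fluorescence after 2 hours.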
% is set by controls: 0 for no effect and ±100 for the full control effect.

Nc1cc(=O)[nH]c(N)n1
inactive: outcome [1] | Potency [2] | outcome [3] | Potency [4] | Potency [5] | Potency [6] | outcome [7]

CC(C)NCC(O)c1ccc(NS(C)(=O)=O)cc1 (configuration not stated)
inactive: outcome [1] | Potency [2] | outcome [3] | Potency [8] | Potency [5] | outcome [7]

CC(=O)OC/C=C(\C)CC/C=C(\C)CCC=C(C)C
inactive: outcome [1] | Potency [2] | outcome [3] | Potency [4] | Potency [5] | Potency [6] | outcome [7]

CCC=O
inactive: outcome [1] | Potency [2] | outcome [3] | Potency [8] | Potency [5] | outcome [7]

C/C=C(\C)C#N
inactive: outcome [1] | Potency [2] | outcome [3] | Potency [8] | Potency [5] | Potency [6] | outcome [7]

O=C(c1ccccc1)C1CCCCC1
inactive: outcome [1] | Potency [2] | Potency [8] | Potency [4] | Potency [9] | Potency [5] | Potency [6] | outcome [7]

CC(C)(C)c1ccc(O)c(O)c1
inactive: outcome [1] | Potency [8] | Potency [4] | Potency [5] | outcome [7]
active: Potency [2] 15.9 µM and 6.86 µM

CCn1ccnc1CC1COc2ccccc2O1 (configuration not stated)
inactive: outcome [1] | Potency [2] | Potency [8] | Potency [4] | Potency [9] | Potency [5] | Potency [6] | outcome [7]

O=c1cc(-c2ccccc2)oc2ccccc12
inactive: outcome [1] | Potency [8] | Potency [4] | Potency [5]
active: Potency [2] 15.3 µM | Potency [6] 2.73 µM and 4.06 µM
inactive and 4.3 µM (active): Potency [9]

CC(C)CNCC(C)C
inactive: outcome [1] | Potency [2] | outcome [3] | Potency [8] | Potency [5] | outcome [7]

COC(=O)CCSCCC(=O)OC
inactive: outcome [1] | Potency [2] | outcome [3] | Potency [8] | Potency [5] | outcome [7]

N[C@H](C(=O)O)c1ccc(O)cc1
inactive: activity change [1] -0.267% [at 18.9 µM] | Potency [2] | activity change, negative = cytotoxicity [8] 0.253% [at 19 µM] | activity change, negative = cytotoxicity [4] 9.39% [at 19 µM] | activity change, negative = cytotoxicity [5] 3.71% [at 19 µM] | activation [6] 0.585% [at 19 µM] | cAMP activity change [7] 3.37% [at 18.9 µM]

NC(=O)COCCN1CCN(C(c2ccccc2)c2ccc(Cl)cc2)CC1 (configuration not stated)
inactive: outcome [1] | Potency [2] | Potency [8] | Potency [4] | Potency [9] | Potency [5] | Potency [6] | outcome [7]

C=COCC1CCC(CO)CC1 (configuration not stated)
inactive: outcome [1] | Potency [2] | Potency [8] | Potency [4] | Potency [5] | Potency [6] | outcome [7]

O=C1CCCN1C1CCCCC1
inactive: outcome [1] | Potency [2] | Potency [8] | Potency [4] | Potency [5] | Potency [6] | outcome [7]

Cc1ccc(Cl)cc1Cl
inactive: outcome [1] | Potency [2] | outcome [3] | Potency [4] | Potency [5] | Potency [6] | outcome [7]

Cn1c(N)c(N=O)c(=O)n(C)c1=O
inactive: outcome [1] | Potency [2] | Potency [8] | Potency [4] | Potency [5]

N=C(N)c1ccc2cc(OC(=O)c3ccc(N=C(N)N)cc3)ccc2c1
inactive: outcome [1] | Potency [2] | Potency [8] | Potency [4] | Potency [9] | Potency [5] | Potency [6]

Cc1cc(O)cc2c1O[C@](C)(CCC[C@H](C)CCC[C@H](C)CCCC(C)C)CC2
inactive: outcome [1] | Potency [2] | Potency [8] | Potency [4] | Potency [5] | Potency [6] | outcome [7]

CS(=O)(=O)O
inactive: outcome [1] | Potency [2] | outcome [3] | Potency [8] | Potency [9] | Potency [5] | Potency [6] | outcome [7]

Cc1c(NC(C)C)c(=O)n(-c2ccccc2)n1C
inactive: outcome [1] | outcome [10] | outcome [3] | Potency [8] | Potency [4] | Potency [5] | Potency [6] | outcome [7]

CCOC(=O)c1cccc(N)c1
inactive: outcome [1] | outcome [10] | outcome [3] | Potency [8] | Potency [4] | Potency [5] | Potency [6] | outcome [7]

Cc1ccc(C#N)cc1
inactive: outcome [1] | outcome [10] | outcome [3] | Potency [8] | Potency [4] | Potency [5] | Potency [6] | outcome [7]

C1OCOCO1
inactive: outcome [1] | Potency [2] | Potency [8] | Potency [5] | outcome [7]

O=C(O)CCCl
inactive: outcome [1] | outcome [10] | outcome [3] | Potency [8] | Potency [4] | Potency [5] | Potency [6] | outcome [7]

COc1ccc2c(c1)c(CC(=O)OCC(=O)O)c(C)n2C(=O)c1ccc(Cl)cc1
inactive: outcome [1] | Potency [2] | Potency [4] | Potency [9] | Potency [5] | outcome [7]

CCCCCOC(=O)CCCCC
inactive: outcome [1] | Potency [2] | Potency [5] | Potency [6]

CCCCC/C=C\CCC=O
inactive: outcome [1] | Potency [2] | Potency [4] | Potency [5] | Potency [6] | outcome [7]

CC(NC(CCc1ccccc1)C(=O)O)C(=O)N1C(=O)N(C)CC1C(=O)O (configuration not stated)
inactive: outcome [1] | outcome [10] | outcome [3] | Potency [8] | Potency [4] | Potency [9] | Potency [5] | outcome [7]

CCO[Si](CCC1CCC2OC2C1)(OCC)OCC (configuration not stated)
inactive: outcome [1] | outcome [10] | outcome [3] | Potency [8] | Potency [4] | Potency [5] | Potency [6] | outcome [7]

NS(=O)(=O)c1ccccc1Cl
inactive: outcome [1] | Potency [2] | Potency [8] | Potency [4] | Potency [5] | outcome [7]

C=CCS(=O)(=O)O
inactive: outcome [1] | Potency [2] | Potency [4] | Potency [5] | Potency [6] | outcome [7]

NC(=O)c1ccc([N+](=O)[O-])cc1
inactive: outcome [1] | Potency [2] | Potency [8] | Potency [4] | Potency [5] | outcome [7]

CN(C)CCCSc1ccccc1NC(=O)/C=C/c1ccccc1
inactive: outcome [1] | Potency [2] | Potency [8] | Potency [5] | Potency [6] | outcome [7]

CCc1cccc2c(CCO)c[nH]c12
inactive: outcome [1] | outcome [10] | outcome [3] | Potency [8] | Potency [4] | Potency [9] | Potency [5] | outcome [7]

CC(=O)Nc1ccc(S(N)(=O)=O)cc1
inactive: outcome [1] | outcome [10] | outcome [3] | Potency [8] | Potency [4] | Potency [9] | Potency [5] | Potency [6] | outcome [7]
